Source: PubChem (National Center for Advancing Translational Sciences (NCATS))
NTMT1 inh – NTMT1 methyltransferase inhibition. Q9BV86. NTMT1 MTase-Glo SAH luminescence, purified enzyme. Potency, µM (series often up to 114 µM), for the others: top-dose activity change, negative = inhibition, most hits filed as inhibitors. hit rate 2.5% among 59,000;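 further: potency means the concentration at half of the fitted maximal effect; plate controls were DMSO vehicle for no effect and no enzyme for full effect; nearly all actives have a fitted effect of over 65% in size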
B2AR arrestin ag – agonists recruiting beta-arrestin to human beta2-adrenergic receptor; Potency, µM (doses to about 46.1 µM), most hits filed as activators; HTLA Tango cells, beta-arrestin recruitment, luciferase luminescence, 18 h; 44,000 tested, under 10 active;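 further: potency means the concentration at half of the fitted maximal effect; 0% = DMSO and full agonism = EC100 isoproterenol or metaproterenol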
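Luminescence read-out: arrestin recruitment to recombinant beta2-AR releases tTA, inducing luciferase. Cells exposed 18 hr at 37 degrees C to up to 46 microM compound; %Activity from corrected signal, concentration-response curves classified by r2, magnitude and efficacy.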
GALK inhibitor – inhibits human galactokinase; AID 1347072; P51570; recombinant GALK, Kinase-Glo ATP luminescence, 1 h; 44,000 tested, under 10 active; Potency, µM (highest dose often 57.5 µM), for inactives: at the top dose activity, negative = inhibition, actives largely listed as inhibitors;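 further: plate controls were full GALK reaction for no effect and reaction lacking GALK for full effect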
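Luminescent ATP-depletion readout (Kinase-Glo Plus, 10 min) after 1 h RT reaction of 5 nM GALK, 35 uM ATP, 100 uM galactose, pH 8.0 HEPES buffer. Decreased kinase activity scored as inhibition.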
FH mod – Identification of activators of human fumarate hydratase by quantitative high-throughput screening. Potency, µM (doses to about 79.9 µM), without a hit: at the highest dose activity change, negative = inhibition, most hits filed as inhibitors. FH coupled MDH/diaphorase resazurin fluorescence, 15 min. AID 1347055, 2019. hit rate 0.22% among 54,000. Fumarate hydratase, mitochondrial (Homo sapiens), P07954; further: potency means the concentration at half of the fitted maximal effect; on the % scale 0 is the no-effect control and ±100 the full control effect; the screen sought activators but most active calls are inhibition curves; nearly all actives have a fitted effect of over 45% in size
PTAP-TSG101 blk – TSG101-PTAP interaction inhibition, HIV-1 budding; Q99816; Fluorescence polarization, FITC-PTAP peptide/Tsg101, 20 min; Potency, µM (highest dose often 115 µM), hits mostly inhibitors; 44,000 tested, under 10 active; AID 1347069; further: potency means the concentration at half of the fitted maximal effect; 0% is about no effect
Target sequence (Q99816 whole entry, looked up): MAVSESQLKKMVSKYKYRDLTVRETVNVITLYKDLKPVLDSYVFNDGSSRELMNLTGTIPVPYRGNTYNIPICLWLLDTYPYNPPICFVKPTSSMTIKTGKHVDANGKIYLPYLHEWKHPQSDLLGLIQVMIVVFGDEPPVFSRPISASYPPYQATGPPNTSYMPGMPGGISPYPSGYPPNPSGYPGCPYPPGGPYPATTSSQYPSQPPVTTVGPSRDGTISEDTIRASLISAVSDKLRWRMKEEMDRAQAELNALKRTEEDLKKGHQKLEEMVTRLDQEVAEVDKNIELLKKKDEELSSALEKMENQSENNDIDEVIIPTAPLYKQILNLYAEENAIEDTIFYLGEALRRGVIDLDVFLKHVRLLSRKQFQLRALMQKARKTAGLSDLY
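qHTS FP binding, 20 min r.t.: 10 uM Tsg101 domain + 50 nM FITC-PTAP peptide, pH 7.5 HEPES buffer with TCEP and EDTA.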
GALC G270D act – enhancers of human galactocerebrosidase G270D mutant activity in cells; P54803; 145M-Twi-hGALC-G270D cells, HMU-beta-Gal fluorescence, 48 h; Potency, µM (titrated, usually from 57.5 µM), usual class: activators; hit rate 0.1% among 45,000; AID 1159614; further: potency means the concentration at half of the fitted maximal effect; 0% is about no effect; nearly all actives have a fitted effect of over 65% in size
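qHTS, 1536-well; 145M-Twi-hGALC-G270D cells (WT line also made) in DMEM/F12 + 10% FBS; compound incubation on live cells; HMU-β-gal 0.1 mM final, pH 5.2, NaTC; carbonate stop; fluorescence increase = enhanced residual activity.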
* hit, by the source's call; ! = a repeat was not active; [ ] = another dose, or the depositor's remark. The full list was thinned out, with hits kept by preference. The call rests on the fitted dose curve; in most records, active means well fitted curve in the direction sought with a large enough effect; inconclusive means small, poorly fitted or top-dose-only effect, or another doubt; inactive means no such curve, though single readings can be large; an effect the other way counts as inactive or inconclusive.

`O=c1c(Nc2ccc(Br)c(Br)c2)c(Nc2nnc(-c3ccncc3)s2)c1=O` gave NTMT1 inh 79µM*.
`CN(C)CCCNc1ccc(NC(=O)c2cccs2)cn1` gave NTMT1 inh 9%[57.5 µM].
`CC(=O)c1ccc(N2CCN(c3ccc(NC(=O)c4ccc(F)cc4)cc3C(=O)O)CC2)cc1` gave NTMT1 inh inconclusive, B2AR arrestin ag inactive, GALK inhibitor -2%, FH mod 3%, PTAP-TSG101 blk inactive and GALC G270D act inactive.
Screening Cc1cccn2c(=O)c3cc(C(=O)NCc4ccccc4)c(=N)n(CCOCCO)c3nc12 returned NTMT1 inh 1%, B2AR arrestin ag inactive, GALK inhibitor 6%, FH mod 0%, PTAP-TSG101 blk inactive and GALC G270D act 10µM*.
`COc1cc(/C=C2\CCCN([C@@H](C)c3ccc(F)cc3)C2=O)ccc1-n1cnc(C)c1` gave NTMT1 inh 8%[57.5 µM] and FH mod -8%.
For COc1ccccc1N1CCN(CC(O)COc2ccc(C)cc2C(C)(C)C)CC1 (stereo unspecified) the results were NTMT1 inh inconclusive, B2AR arrestin ag inactive, GALK inhibitor 0%, FH mod -32%, PTAP-TSG101 blk inactive and GALC G270D act inactive.
Cc1cc(Nc2cccc(C(F)(F)F)c2)ncn1 was read as NTMT1 inh -18%, B2AR arrestin ag inactive, GALK inhibitor 0%, FH mod -5%, PTAP-TSG101 blk inactive and GALC G270D act inactive.
Cc1cccc(-c2nc3c(cnn3-c3ccccc3)c(=O)n2-c2ccc(Br)cc2)c1 was read as NTMT1 inh 89µM*, B2AR arrestin ag inactive, GALK inhibitor -1%, FH mod -16%, PTAP-TSG101 blk inactive and GALC G270D act inactive.
Screening COCCCn1c(SCc2ccccc2F)nc2c(sc3ccccc32)c1=O returned NTMT1 inh -4%, B2AR arrestin ag inactive, GALK inhibitor 0%, FH mod -29%, PTAP-TSG101 blk inactive and GALC G270D act 32µM*.
`CN(C)CC1CCn2c(c(C3=C(c4cn(C)c5ccccc45)C(=O)NC3=O)c3ccccc32)C1` (stereo unspecified) gave NTMT1 inh inconclusive and FH mod -5%.
For Cc1ccc(Cn2ccn(CC(=O)Nc3c(C)cc(C)cc3C)c(=O)c2=O)cc1 the results were NTMT1 inh 50µM*, B2AR arrestin ag inactive, GALK inhibitor -2%, FH mod 7%, PTAP-TSG101 blk inactive and GALC G270D act inactive.
C#CC1(O)CC[C@H]2[C@@H]3CCC4=CCCC[C@@H]4[C@H]3CC[C@@]21C (stereo partly specified) was read as NTMT1 inh -8%[57.5 µM], FH mod -17%[53.3 µM] and GALC G270D act inactive.
`CCOC(=O)Nc1ccc(NCc2ccc(F)cc2)nc1N` gave NTMT1 inh inconclusive, FH mod 13µM*! and GALC G270D act inactive.
`CS(=O)(=O)Nc1cccc(-c2cc(F)c(S(=O)(=O)N3CCN(S(=O)(=O)c4ccc5c(c4)OCCO5)CC3)cc2F)c1` gave NTMT1 inh 18µM*.
C[C@H](NCc1ccc(OCc2ccccc2F)cc1)C(N)=O was read as NTMT1 inh -7%[57.5 µM] and FH mod 4%.
`CCN(CC)C(=S)SSC(=S)N(CC)CC` gave NTMT1 inh 3.5µM*!, FH mod inconclusive and GALC G270D act inactive.
